Laboratory results from ChEMBL document CHEMBL4513143, “CO-ADD screening of University of Natural Resources and Life (Austria) compounds”.
Potency and affinity values are given separately.

What was measured:
Staphylococcus aureus = conditions: Concentration 32 ug.mL-1; ASSAY_TEST Inhibition of Bacterial Growth; detection method Absorption (OD600); MEDIA CAMHB; plate type 384well; NBS; CORNING #3640; time 18 hr
Escherichia coli = conditions: Concentration 32 ug.mL-1; ASSAY_TEST Inhibition of Bacterial Growth; detection method Absorption (OD600); MEDIA CAMHB; plate type 384well; NBS; CORNING #3640; time 18 hr

SMILES | Inhibition (Staphylococcus aureus) | Inhibition (Escherichia coli)
CCN(CC)CC.C[C@H](CC1O[C@H]([C@H](O)CO)[C@@H](O)[C@H](O)[C@@H]1O)OP(=O)(O)OC[C@H]1O[C@@H](n2cnc3c(N)ncnc32)[C@H](O)[C@@H]1O (stereo not given in full) | 30.75% | 16.06%
N.O=C(O)C1(O)C[C@@H](O)[C@H](O)[C@@H]([C@@H](O)CO)O1 (stereo not given in full) | 25.6% | 22.94%
OC[C@@H](O)[C@H]1OC(O)C[C@@H](O)[C@@H]1O (stereo not given in full) | 21.66% | 15.99%
CCN(CC)CC.O=P(O)(O)OC1C[C@@H](O)[C@H](O)[C@@H]([C@H](O)CO)O1 (stereo not given in full) | 23.92% | 21.41%
CCN(CC)CC.C[C@@H](CC1O[C@H]([C@@H](O)CO)[C@@H](O)[C@H](O)[C@@H]1O)OP(=O)(O)O (stereo not given in full) | 24.59% | 26.95%
CCN(CC)CC.C[C@@H](CC1O[C@H]([C@H](O)CO)[C@@H](O)[C@H](O)[C@@H]1O)OP(=O)(O)OC[C@H]1O[C@@H](n2cnc3c(N)ncnc32)[C@H](O)[C@@H]1O (stereo not given in full) | 27.38% | 10.57%
CCN(CC)CC.C[C@H](CC1O[C@H]([C@@H](O)CO)[C@@H](O)[C@H](O)[C@@H]1O)OP(=O)(O)O (stereo not given in full) | 23.43% | 26.24%
CCN(CC)CC.C[C@@H](CC1O[C@H]([C@@H](O)CO)[C@@H](O)[C@H](O)[C@@H]1O)OP(=O)(O)OC[C@H]1O[C@@H](n2cnc3c(N)ncnc32)[C@H](O)[C@@H]1O (stereo not given in full) | 27.76% | 16.43%
CCN(CC)CC.C[C@H](CC1O[C@H]([C@@H](O)CO)[C@@H](O)[C@H](O)[C@@H]1O)OP(=O)(O)OC[C@H]1O[C@@H](n2cnc3c(N)ncnc32)[C@H](O)[C@@H]1O (stereo not given in full) | 25.31% | 11.12%
CC(=O)CC1O[C@H]([C@@H](O)CO)[C@@H](O)[C@H](O)[C@@H]1O (stereo not given in full) | 21.72% | 24.3%
